# Bioassay records: PubChem BioAssay, National Center for Advancing Translational Sciences (NCATS)
# A selection: hits, their analogues and other compounds. The true share with any hit is near 1.3%.
# HTT-AS promoter: activators of huntingtin-antisense promoter activity. Potency, µM (highest dose often 57.5 µM), for inactives: top-dose activity change, positive = activation, hits mostly activators. HEK293 HTT-AS promoter firefly luciferase reporter, 24 h; response scale: percent change from vehicle, -100% = no light. AID 1508624. 48,000 tested, 0.24% active; further: nearly all actives have a fitted effect of over 55% in size
#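 HEK293 luciferase promoter-reporter cells (2,500/well) plated 24 h, then compounds added at up to 57.5 uM final for 24 h at 37 °C. Firefly luminescence by Dual-Glo, normalized to vehicle (0%) and zero RLU (-100%).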
# FH mod: Identification of activators of human fumarate hydratase by quantitative high-throughput screening | AID 1347055, 2019 | FH coupled MDH/diaphorase resazurin fluorescence, 15 min | Potency, µM (series often up to 79.9 µM), inactives show at the top dose activity change, negative = inhibition, actives largely listed as inhibitors | 54,000 tested, 0.22% active | Fumarate hydratase, mitochondrial (Homo sapiens), P07954; further: on the % scale 0 is the no-effect control and ±100 the full control effect; the screen sought activators but most active calls are inhibition curves; nearly all actives have a fitted effect of over 45% in size
# Target sequence (P07954 whole entry, looked up): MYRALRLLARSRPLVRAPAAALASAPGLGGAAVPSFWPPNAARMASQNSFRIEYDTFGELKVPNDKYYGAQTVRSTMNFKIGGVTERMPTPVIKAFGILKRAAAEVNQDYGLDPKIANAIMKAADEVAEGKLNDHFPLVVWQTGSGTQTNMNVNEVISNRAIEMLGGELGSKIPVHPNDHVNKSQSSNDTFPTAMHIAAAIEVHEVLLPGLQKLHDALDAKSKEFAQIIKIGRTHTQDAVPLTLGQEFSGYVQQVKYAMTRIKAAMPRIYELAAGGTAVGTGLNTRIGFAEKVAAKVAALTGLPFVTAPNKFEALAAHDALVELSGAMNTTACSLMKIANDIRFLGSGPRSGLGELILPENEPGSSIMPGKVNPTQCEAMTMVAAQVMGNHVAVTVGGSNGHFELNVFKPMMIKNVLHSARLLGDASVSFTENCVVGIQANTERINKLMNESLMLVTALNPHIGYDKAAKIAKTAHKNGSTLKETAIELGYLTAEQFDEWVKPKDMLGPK
# HTT promoter inh: inhibitors of huntingtin promoter activity; HEK293 HTT promoter firefly luciferase reporter, 24 h; Potency, µM (highest dose often 57.5 µM), inactives show at the top dose activity change, negative = inhibition, actives largely listed as inhibitors; 48,000 tested, 0.93% active; AID 1508623; further: nearly all actives have a fitted effect of over 50% in size
#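 Firefly luciferase signal from promoter-reporter HEK293 cells was scaled between vehicle (0%) and zero RLU (-100%). Compounds were tested at final concentrations of up to 57.5 uM over 24 h at 37 degrees C. PTC124 at 50 uM final served as control inhibitor.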
# Numbers without * were called inactive; ? = inconclusive; nt = no result shown; ! = not active in a repeat; [ ] = remark or other dose. The call rests on the fitted dose curve; in most records, active means well fitted curve in the direction sought with a large enough effect; inconclusive means small, poorly fitted or top-dose-only effect, or another doubt; inactive means no such curve, though single readings can be large; an effect the other way counts as inactive or inconclusive. Potency means the concentration at half of the fitted maximal effect.
SMILES,HTT-AS promoter,FH mod,HTT promoter inh
CN(C)c1ccc(Nc2c3ccc(NC(=O)CCN4CCCC4)cc3nc3cc(NC(=O)CCN4CCCC4)ccc23)cc1,nt,-7%,nt
CC1COC2(OC3CC4C5CC(O[C@@H]6O[C@H](C)[C@@H](O[C@@H]7O[C@@H](C)[C@H](O)[C@@H](O)[C@H]7O)[C@H](O)[C@H]6O)C6CC(O)CCC6(C)C5CCC4(C)C3C2C)C(O)C1 (stereo partly specified),nt,7%[20.6 µM],nt
Cc1ccc2ncc(C(=O)Nc3cccc(C(F)(F)F)c3)c(=O)n2c1,-10%,-14%,-3%
CCOC(=O)c1ccc(NC(=O)/C(C#N)=C/c2ccc(OC)cc2)cc1,8%,-19%,-13%[11.5 µM]
O=C(O[C@@H]1O[C@H](CO)[C@@H](O)[C@H](O)[C@H]1O)c1c(O)cc(O)cc1/C=C/c1ccccc1,nt,0%[53.3 µM],nt
Cc1ccc(S(=O)(=O)N2CCC(c3ccncc3)CC2)c(C)c1,-84%,-2%,16µM*
CCc1ccc(CN(C(=O)c2cc3ccccc3oc2=O)C2CCS(=O)(=O)C2)cc1 (stereo unspecified),3.5µM*,1%,54%
CC(C)Oc1ccc(CNC(=O)c2ccc3nc(SCc4ccc(F)cc4)n(C)c3c2)cc1,-20%,-1%,?
CC1=CC(=O)C[C@H]2[C@@H]1CC[C@@H](C)[C@]21CO[C@H](c2ccoc2)C1=O,nt,1%[53.3 µM],nt
CN(CCc1ccc(Nc2ncc(-c3cccnc3)s2)cc1)Cc1ccccc1,nt,-4%,nt
O=c1ccc2ccc(O)c(O)c2o1,-93%,?,?
CC(C)=CCC[C@](C)(O[C@@H]1O[C@H](CO[C@@H]2OC[C@@H](O)[C@H](O)[C@H]2O)[C@@H](O)[C@H](O)[C@H]1O)[C@H]1CC[C@]2(C)[C@@H]1[C@H](O)C[C@@H]1[C@@]3(C)CC[C@H](O[C@@H]4O[C@H](CO)[C@@H](O)[C@H](O)[C@H]4O)C(C)(C)[C@@H]3CC[C@]12C,nt,-4%[53.3 µM],nt
COC1CC(O[C@H]2CC[C@@]3(C)C(=CC[C@]4(O)C3[C@H](OC(C)=O)[C@@H](OC(=O)c3ccccc3)[C@]3(C)[C@@H](C(C)=O)CC[C@@]34O)C2)OC(C)C1OC1CC(OC)C(OC2CC(OC)C(OC3OC(C)C(OC4OC(CO)C(O)C(O)C4O)C(OC)C3O)C(C)O2)C(C)O1 (stereo partly specified),nt,3%[13.5 µM],nt
COc1ccccc1-c1cc2nc(C)c(CCC(=O)Nc3cc(C)ccc3C)c(C)n2n1,-43%,-17%,?
CCOc1ccc(NCc2cccn2-c2nnc(N3CCC(C(=O)NCc4cccc(OC)c4)CC3)s2)cc1,-46%,-18%,?
COc1cccc(CNS(=O)(=O)c2ccc(N3CCCCS3(=O)=O)cc2)c1,-18%,-1%,16µM*
CC(C)CC(=O)OC1OC=C(CO[C@@H]2O[C@H](CO)[C@@H](O)[C@H](O)[C@H]2O)C2CC(O)C(O)(CO)C12 (stereo partly specified),nt,0%[53.3 µM],nt
O=C(CCn1cnc2onc(-c3ccc(F)cc3)c2c1=O)Nc1ccc(F)c(Cl)c1,-75%,-25%,22µM*
Cc1ccccc1-n1c([C@H](C)Nc2nc(N)nc3nc[nH]c23)nc2cccc(C)c2c1=O,nt,8%,nt
COC(=O)C1=C(C)NC(C)=C(C(=O)OC)C1c1ccccc1[N+](=O)[O-],28%,16µM*!,9%
CNc1ncnc2c1ncn2[C@@H]1O[C@H](CO)C(O)[C@H]1O (stereo partly specified),nt,-2%[53.3 µM],nt
COc1ccc(CNc2nc(-c3ccco3)nn2C(=O)c2ccccc2C)cc1,8.9µM*,-23%,16%
N#Cc1cc([N+](=O)[O-])c2sc(C(N)=O)[n+]([O-])c2c1,nt,20µM*!,nt
Fc1cccc(-c2nc(-c3ccncc3)no2)c1,4µM*,5%,40%
Cc1ccccc1C(=O)n1nc(-c2ccco2)nc1NCc1ccc(Cl)cc1,?,-25%,4%
SMILES,HTT-AS promoter,FH mod,HTT promoter inh
COc1ccc(NC(=O)c2ccc(-c3nc(CSc4ccc(C)cc4)c(C)o3)cc2)cc1Cl,-8%,-8%,4.5µM*
Cc1cc(C)cc(NS(=O)(=O)c2ccc(-n3cccn3)cc2)c1,-35%,-35%,?
CCCn1cnc2c(NCc3ccc(C)s3)nc(N[C@H](CC)CO)nc21,nt,1%,nt
COc1ccccc1[C@@H]1C2=C(CC(C)(C)CC2=O)Nc2n[nH]c(C(F)(F)F)c21,nt,-3%,nt
O=S(=O)(Nc1ccc(OC(F)(F)F)cc1)c1ccc(N2CCCCS2(=O)=O)cc1,-19%,-8%,?
COc1ccc(-c2noc(N3CCC(C(=O)N4CCN(c5cccc(C)c5C)CC4)CC3)n2)cc1,-18%,-6%,?
Nc1ccn([C@H]2O[C@@H](CO)[C@H](O)[C@H]2O)c(=O)n1,nt,21%,nt
CC(C)c1ccc(NC(=O)c2ccc(F)c(S(=O)(=O)N3CCc4ccccc43)c2)cc1,-29%,-17%,?
COc1ccc(Cn2c(CO)cnc2SCc2ccc(C)cc2)cc1,?,-4%,63%
CC1CCc2nc3ncn(Cc4ccc(Cl)cc4)c(=O)c3cc2C1 (stereo unspecified),3.2µM*,-1%,47%
O=C(c1cc(Cc2n[nH]c(=O)c3ccccc23)ccc1F)N1CCCNCC1,nt,1%,nt
CCOC(=O)CC(NC(=O)CCc1c(C)nc2c(-c3ccccc3)c(C)nn2c1C)c1ccc(C)cc1 (stereo unspecified),-45%,-29%,?
C[C@@H]1O[C@@H](O[C@H]2[C@@H]3C=CO[C@@H](O[C@@H]4O[C@H](CO)[C@@H](O)[C@H](O)[C@H]4O)[C@@H]3[C@@]3(CO)O[C@@H]23)[C@H](O)[C@H](O)[C@H]1OC(=O)/C=C/c1ccc(O)cc1,nt,5%[20.6 µM],nt
COc1cc(OC)cc(-c2cc3nc(C)c(CCC(=O)Nc4ccccc4OC)c(C)n3n2)c1,-83%,-25%,?
CCc1ccc(NCc2cccn2-c2nnc(N3CCCCCC3)s2)cc1,-79%,-9%,10µM*
CC(OC1OCCN(Cc2n[nH]c(=O)[nH]2)C1c1ccc(F)cc1)c1cc(C(F)(F)F)cc(C(F)(F)F)c1 (stereo unspecified),nt,-17%,nt
COc1ccccc1NC(=O)CSc1nnc(-c2ccccc2C)o1,?,-14%,60%
CCC[C@@H]1O[C@@H]2C[C@H]3[C@@H]4CCC5=CC(=O)C=C[C@]5(C)[C@H]4[C@@H](O)C[C@]3(C)[C@]2(C(=O)CO)O1,nt,7%,nt
NC1[C@H]2CN(c3nc4c(cc3F)c(=O)c(C(=O)O)cn4-c3ccc(F)cc3F)C[C@@H]12 (stereo partly specified),32µM*,-5%[53.3 µM],69%
Cc1ccc(NCc2cccn2-c2nnc(N3CCC(C(=O)NCc4ccc(OC(C)C)cc4)CC3)s2)cc1,-43%,-15%,28µM*
CCCCOC(=O)NS(=O)(=O)c1sc(CC(C)C)cc1-c1ccc(Cn2ccnc2)cc1,nt,-2%,nt
CC(=O)c1ccc(NC(=O)c2ccc(-c3nc(CSc4ccccc4)c(C)o3)cc2)cc1,-31%,6%,?
COc1ccc(/C=C/C(=O)Nc2ccc3nc4c(c(Nc5ccc(OC)c(OC)c5)c3c2)CCCC4)cc1,-94%,-19%,?
CCC1C(=O)N(C)c2cnc(Nc3ccc(C(=O)NC4CCC(N5CCN(CC6CC6)CC5)CC4)cc3OC)nc2N1C(C)C (stereo unspecified),nt,2%,nt
COc1cccc(NCc2cccn2-c2nnc(N3CCC(C)CC3)s2)c1,-61%,-39%,10µM*
SMILES,HTT-AS promoter,FH mod,HTT promoter inh
Cc1cc(NC(=O)c2cc(Cl)ccc2Cl)ccc1-c1cc2ccccc2oc1=O,-34%,-5%,10µM*
CSc1ccc(CCNC(=O)C(C)n2nc(C)c3c(C)n(-c4ccccc4)nc3c2=O)cc1 (stereo unspecified),-8%,-7%,?
O=C(/C=C/c1ccc(O)cc1)OC[C@H]1O[C@@H](OC(=O)/C=C/c2ccccc2)[C@H](O)[C@@H](O)[C@@H]1O,nt,0%[53.3 µM],nt
COc1cc(OC)cc(-c2cc3nc(C)c(CCC(=O)Nc4ccc(C(C)=O)cc4)c(C)n3n2)c1,-78%,-6%,3.2µM*
COc1ccccc1CNC(=O)CCc1c(C)nc2cc(-c3ccccc3OC)nn2c1C,-37%,-12%,?
CCCOc1ccccc1C(=O)Nc1ccc(-c2nc3ccc(C)cc3s2)cc1,2.2µM*,-10%,-15%
NC(=O)c1ccc(I)c([N+](=O)[O-])c1,-1%,1%[53.3 µM],26%
